More than one record can exist for a structure, and the calls need not agree. Calls of active or inactive are those of the source. How the source made its calls: active means hit-call score of the fitted dose curve at least 0.9, where 1 is the maximum; inactive means score below 0.9.

This test is described as follows: ATG_RORE_CIS: Attagene CIS-FACTORIAL HepG2 Assay for human RAR-related Orphan Receptor Element (RORE) (AID 2282959). The conditions noted are these: HepG2 Attagene cis-factorial RORE reporter, mRNA; actives raise or lower the signal. The protocol: ATG_CIS is a cell-based, multiplexed-readout assay that uses HepG2, a human liver cell line, with measurements taken at 24 hours after chemical dosing in a 24-well plate.ATG_RORE_CIS is one of 52 assay component(s) measured or calculated from the ATG_CIS assay. It is designed to make measurements of mRNA induction, a form of inducible reporter, as detected with fluorescence intensity signals by Reverse transcription polymerase chain reaction (RT-PCR) and Capillary electrophoresis technology.Data from the assay component ATG_RORE_CIS was analyzed into 1 assay endpoint. This assay endpoint, ATG_RORE_CIS, was analyzed with bidirectional fitting relative to DMSO as the negative control and baseline of activity. Using a type of inducible reporter, measures of mRNA for gain or loss-of-signal activity can be used to understand the reporter gene at the transcription factor-level as they relate to the gene RORA and RORB and RORC. Furthermore, this assay endpoint can be referred to as a primary readout, because this assay has produced multiple assay endpoints where this one serves a reporter gene function. To generalize the intended target to other relatable targets, this assay endpoint is annotated to the nuclear receptor intended target family, where the subfamily is orphan.
Human liver HepG2 cells are transiently transfected with multiple reporter transcription units (MRTUs) in 6-well plates using FuGene 6 reagent (Roche; 3 ml FuGene/1 mg DNA). The MRTU constructs are regulated by a cis-regulating element (promoter). […] A major difference between the CIS and TRANS system is that in CIS activities of endogenous TFs are measured, whereas the TRANS assay evaluates changes in activities of exogenous, chimeric NR-Gal4 proteins. […] At the end of 24 hour incubation, total RNA was isolated using TriZol reagent (Invitrogen). The isolated RNA is then reverse-transcribed using oligo(dT) primer and Mo-MLV reverse transcriptase (Invitrogen) with DNAse I (Ambion) treatment for 30 min. The one-tenth of the produced cDNA was amplified by PCR using Taq DNA polymerase (Invitrogen) and two reporter sequence-specific primers. The PCR products were fluorescently labeled by primer extension with 6-arboxyfluorescein (6-FAM) 5'-labeled reporter sequence-specific primer (2 min at 95 C, 20 s at 68 C and 10 min at 72 C) and these products were digested with 5U of HpaI (New England Biolabs) for 2h at 37 C. The fragments were purified using Qiaquick PCR columns (Qiagen), analyzed on an ABI 3130xL genetic analyzer (Applied Biosystems) with peak positions identified by using a set of X-rhodamine (ROX)-labeled MapMarker1000 molecular weight standards (BioVentures). The raw capillary electrophoresis data was processed using Attagraph software (Attagene).
Consider `[N-]=[N+]=[N-]`, for which the compound was called inactive.

For `c1ccc2c(c1)Nc1ccccc1S2`, the call was inactive.

With `CCCCC(CC)COC(=O)c1c(Br)c(Br)c(Br)c(Br)c1C(=O)OCC(CC)CCCC` (stereo not given), the call was inactive.

Regarding `Nc1ccc(Sc2ccc(N)cc2)cc1`, the AC50 was 36.6 µM (active).

Consider `O=C(CBr)OCc1ccccc1`, for which the result was inactive.

As for `N#Cc1ccc(O)cc1`, the result was inactive.

With `CC(Cl)(Cl)C(=O)O`, the compound was classed as inactive.

Take `O=S(=O)(F)C(F)(F)C(F)(F)C(F)(F)C(F)(F)C(F)(F)C(F)(F)C(F)(F)C(F)(F)F`: the result was inactive.

With `CC(C)(C)OOC(C)(C)C`, the outcome was inactive.

As to `O=P1(N(CCCl)CCCl)NCCCO1` (stereo not given), the result was inactive.

Regarding `CCC(C)(C)c1ccc(O)cc1`, the call was inactive.

On to `COC(N)=O`, for which the compound was called inactive.

In the case of `NNC(N)=S`, the compound was called inactive.

With `FC(F)(F)c1ccc(Cl)cc1`, the result was inactive.

In the case of `O=S1(=O)OCC2C(CO1)C1(Cl)C(Cl)=C(Cl)C2(Cl)C1(Cl)Cl` (stereo not given), the compound was called inactive.

In the case of `ClC(Cl)(Cl)c1ccccc1`, the result was inactive.

Take `C=C(C)C(=O)OCC1CO1` (stereo not given): the outcome was inactive.

As to `CCCCCCCc1ccc(O)cc1`, the compound was classed as inactive.

For the compound `O=C(O)CF`, the compound was classed as inactive.

Regarding `CCCCOCC1CO1` (stereo not given), the outcome was inactive.

With `O=NN1CCCC1`, the outcome was inactive.

As for `CCOc1ccc(C(C)(C)COCc2cccc(Oc3ccccc3)c2)cc1`, the compound was classed as inactive.

Regarding `CC(Cc1ccc(OCC(=O)O)cc1)NCC(O)c1csc(C(F)(F)F)n1` (stereo not given), the call was inactive.

For the compound `O=C(O)C=CC(F)(C(F)(F)F)C(F)(F)F`, the call was inactive.

With `CCCCc1ccc(O)cc1`, the result was inactive.

For the compound `COC(=O)C(F)(F)C(F)(F)OC(F)(C(F)(F)F)C(F)(F)OC(F)=C(F)F` (stereo not given), the AC50 is 0.451 µM (active) and the outcome was inactive.

For the compound `Oc1ccc(I)cc1`, the result was inactive.

Regarding `COP(=O)(O)OC`, the outcome was inactive.

As for `CCN(CC)c1ccccc1`, the compound was called inactive.

As to `CSC(C)(C)C=NO`, the result was inactive.

In the case of `N#Cc1c(-c2ccc(Cl)cc2)[nH]c(C(F)(F)F)c1Br`, the AC50 is 1 µM (active).

As to `CC1=C(C(=O)Nc2ccccc2)S(=O)(=O)CCO1`, the result was inactive.

As to `CC1(C)CN=C(NN=C(/C=C/c2ccc(C(F)(F)F)cc2)/C=C/c2ccc(C(F)(F)F)cc2)NC1`, the result was inactive.

In the case of `Cc1ccc(N)cc1N`, the result was inactive.

On to `CCCCN(CC)C(=O)SCCC`, for which the compound was called inactive.

For `CC(C)(C)c1ccccc1OP(=O)(Oc1ccccc1)Oc1ccccc1`, the result was inactive.

As for `NC(=O)C(F)(F)C(F)(F)F`, the outcome was inactive.

Take `CCOC(=O)c1ccccc1C(=O)OCC`: the call was inactive.

For `CNC(=O)Oc1ccc(N(C)C)c(C)c1`, the result was inactive.

For orientation: AC50 means the midpoint of the concentration-response curve, whichever way the signal moves.

Source of the values: PubChem BioAssay (EPA / NIEHS).
